Among the data in PubChem BioAssay (EPA / NIEHS) are outcome and AC50 values, retold here.

The source made the active and inactive calls. How the source made its calls: active means hit-call score of the fitted dose curve at least 0.9, where 1 is the maximum; inactive means score below 0.9.

Read-out in assay [1]: Transforming growth factor beta 1 (TGFb1), TGFB1 (gene 7040)
Description: BSK_KF3CT_TGFb1: BioMAP Diversity Plus: KF3CT Assay for Transforming growth factor beta 1 (TGFb1) Biomarker Activity (AID 2283072). The following applies: primary human keratinocytes with fibroblasts; actives raise or lower the signal. An outline of the steps: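 KF3CT co-culture (keratinocytes + fibroblasts), 24 h exposure → TGF-b1 ELISA → bidirectional fit, DMSO = baseline. Parallel SRB total-protein staining (0.1% SRB, 10% TCA fixation, 560 nm) for cytotoxicity.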

Read-out in assay [2]: C-C motif chemokine 2 (Homo sapiens) (UniProt P13500)
Description: BSK_KF3CT_MCP1: BioMAP Diversity Plus: KF3CT Assay for Monocyte Chemoattractant Protein 1 (MCP1/CCL2) Biomarker Activity (AID 2283073). The following applies: primary human keratinocytes with fibroblasts; actives raise or lower the signal. An outline of the steps:
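KF3CT skin co-culture (keratinocytes/foreskin fibroblasts), 24 h post-dose; MCP-1 by ELISA; gain/loss of signal fit bidirectionally vs DMSO baseline.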

Read-out in assay [3]: Matrix Metallopeptidase 9 (MMP9), MMP9 (gene 4318)
The assay is described as follows: BSK_KF3CT_MMP9: BioMAP Diversity Plus: KF3CT Assay for Matrix Metallopeptidase 9 (MMP9) Biomarker Activity (AID 2283074). The following applies: primary human keratinocytes with fibroblasts; actives raise or lower the signal. An outline of the steps:
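ELISA read-out of MMP-9 at 24 h post-dosing in a co-culture of human skin keratinocytes and foreskin fibroblasts. Gain or loss of signal was fitted in both directions against DMSO.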

Read-out in assay [4]: CD40, CD40 (gene 958)
The assay is described as follows: BSK_LPS_CD40: BioMAP Diversity Plus: LPS Assay for CD40 Biomarker Activity (AID 2283076). The following applies: primary human HUVEC with PBMC; actives raise or lower the signal. An outline of the steps: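 ELISA readout of CD40 in HUVEC/PBMC co-culture (BSK_LPS system), 24 h post-dosing; bidirectional curve fit, DMSO baseline; parallel SRB total-protein staining for cytotoxicity.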

Read-out in assay [5]: E-selectin (Homo sapiens) (UniProt P16581)
The assay is described as follows: BSK_LPS_Eselectin: BioMAP Diversity Plus: LPS Assay for Eselectin Biomarker Activity (AID 2283077). The following applies: primary human HUVEC with PBMC; actives raise or lower the signal. An outline of the steps:
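ELISA readout of E-selectin, 24 h post-dose, HUVEC + PBMC co-culture (LPS system). Gain or loss of signal vs DMSO baseline, bidirectional fit.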

Read-out in assay [6]: Interleukin-8 (IL8), CXCL8 (gene 3576)
Description: BSK_LPS_IL8: BioMAP Diversity Plus: LPS Assay for Interleukin-8 (IL8) Biomarker Activity (AID 2283078). The following applies: primary human HUVEC with PBMC; actives raise or lower the signal. The method, boiled down: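 HUVEC + PBMC co-culture, LPS-activated; test chemicals dosed, IL-8 read by ELISA at 24 h. Bidirectional curve fit vs DMSO baseline (gain or loss of signal).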

A short description of assay [7]: BSK_LPS_SRB: Viability Assessment in the BioMAP Diversity Plus: LPS Assay (AID 2283079).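 Further: total protein by sulforhodamine B absorbance as a cytotoxicity measure; measured one day after compound addition.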 The following applies: primary human HUVEC with PBMC. The method, boiled down: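 HUVEC + PBMC co-culture, LPS-stimulated; compound 24 h. 10% TCA fix, 0.1% SRB stain, A560. Bidirectional fit vs DMSO.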
Read-out in assay [8]: Interleukin-1 alpha (IL1a), IL1A (gene 3552)
Description: BSK_LPS_IL1a: BioMAP Diversity Plus: LPS Assay for Interleukin-1 alpha (IL1a) Biomarker Activity (AID 2283080). The following applies: primary human HUVEC with PBMC; actives raise or lower the signal. The method, boiled down:
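HUVEC/PBMC co-culture, LPS system; 24 h after dosing; IL-1a by ELISA; gain or loss of signal fitted bidirectionally vs DMSO baseline.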

The nature of assay [9]: BSK_LPS_PGE2: BioMAP Diversity Plus: LPS Assay for Prostaglandin E2 (PGE2) Biomarker Activity (AID 2283082). The following applies: primary human HUVEC with PBMC; actives raise or lower the signal. The method, boiled down: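 Compounds were added to the LPS co-culture of endothelium and PBMC, and PGE2 was measured by ELISA after 24 h. Responses in either direction were fitted with DMSO as baseline.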

Read-out in assay [10]: Tissue Factor, F3 (gene 2152)
Description: BSK_LPS_TissueFactor: BioMAP Diversity Plus: LPS Assay for Tissue Factor Biomarker Activity (AID 2283084). The following applies: primary human HUVEC with PBMC; actives raise or lower the signal. An outline of the steps:
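HUVEC/PBMC co-culture, LPS-activated; CD142 ELISA read 24 h post-dose; bidirectional curve fit vs DMSO negative control.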

Read-out in assay [11]: Tumor necrosis factor (Homo sapiens) (UniProt P01375)
Description: BSK_LPS_TNFa: BioMAP Diversity Plus: LPS Assay for Tumour Necrosis Factor alpha (TNFa) Biomarker Activity (AID 2283085).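 On AC50: TNFa protein level quantified by ELISA in the co-culture.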 The following applies: primary human HUVEC with PBMC; actives raise or lower the signal. The method, boiled down: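 Cells (umbilical vein endothelium plus peripheral blood mononuclear cells) were dosed with chemical, incubated 24 h, then TNFa was quantified by ELISA; values derive from bidirectional fitting with DMSO as baseline.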

Read-out in assay [12]: Vascular cell adhesion molecule 1 (VCAM1), VCAM1 (gene 7412)
The assay is described as follows: BSK_LPS_VCAM1: BioMAP Diversity Plus: LPS Assay for Vascular cell adhesion molecule 1 (VCAM1) Biomarker Activity (AID 2283086). The following applies: primary human HUVEC with PBMC; actives raise or lower the signal. An outline of the steps: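 Cells are dosed in an LPS-stimulated endothelial/mononuclear co-culture and, after 24 h, VCAM-1 is quantified by ELISA. Activity in either direction is fitted relative to the DMSO negative control.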

Read-out in another assay: CD38, CD38 (gene 952)
Description: BSK_SAg_CD38: BioMAP Diversity Plus: SAg Assay for CD38 Biomarker Activity (AID 2283087). The following applies: primary human HUVEC with PBMC; actives raise or lower the signal. An outline of the steps:
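CD38 quantified by ELISA (fluorescence) in a superantigen-activated endothelial cell–PBMC co-culture at 24 h post-dose. Activity fitted in both directions relative to DMSO; parallel SRB and Alamar Blue cytotoxicity read-outs.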

Read-out in assay [13]: CD40, CD40 (gene 958)
Description: BSK_SAg_CD40: BioMAP Diversity Plus: SAg Assay for CD40 Biomarker Activity (AID 2283088). The following applies: primary human HUVEC with PBMC; actives raise or lower the signal. An outline of the steps:
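HUVEC/PBMC co-culture, 24 h post-dose; CD40 by ELISA, fluorescence intensity; bidirectional fit vs DMSO negative control.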

Read-out in another assay: CD69, CD69 (gene 969)
The assay is described as follows: BSK_SAg_CD69: BioMAP Diversity Plus: SAg Assay for CD69 Biomarker Activity (AID 2283089). The following applies: primary human HUVEC with PBMC; actives raise or lower the signal. The method, boiled down: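 HUVEC co-cultured with PBMC were dosed with chemical, and CD69 was measured by ELISA with fluorescence read-out 24 h later. Bidirectional curve fitting used DMSO as negative control and activity baseline.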

Read-out in assay [14]: E-selectin (Homo sapiens) (UniProt P16581)
Description: BSK_SAg_Eselectin: BioMAP Diversity Plus: SAg Assay for Eselectin Biomarker Activity (AID 2283091). The following applies: primary human HUVEC with PBMC; actives raise or lower the signal. The method, boiled down:
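E-selectin ELISA readout at 24 h post-dosing in human umbilical vein endothelial cell/PBMC co-culture; gain or loss of signal fitted relative to DMSO baseline.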

Read-out in assay [15]: Monocyte Chemoattractant Protein-1 (MCP1), CCL2 (gene 6347)
The assay is described as follows: BSK_SAg_MCP1: BioMAP Diversity Plus: SAg Assay for Monocyte Chemoattractant Protein-1 (MCP1) Biomarker Activity (AID 2283090). The following applies: primary human HUVEC with PBMC; actives raise or lower the signal. An outline of the steps:
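Values derive from bidirectional fitting of ELISA-measured MCP1 against DMSO controls. Readings were taken 24 h after dosing human vascular endothelial cells co-cultured with peripheral blood mononuclear cells under superantigen stimulation.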

Sequence of E-selectin (Homo sapiens) (P16581 whole entry, looked up): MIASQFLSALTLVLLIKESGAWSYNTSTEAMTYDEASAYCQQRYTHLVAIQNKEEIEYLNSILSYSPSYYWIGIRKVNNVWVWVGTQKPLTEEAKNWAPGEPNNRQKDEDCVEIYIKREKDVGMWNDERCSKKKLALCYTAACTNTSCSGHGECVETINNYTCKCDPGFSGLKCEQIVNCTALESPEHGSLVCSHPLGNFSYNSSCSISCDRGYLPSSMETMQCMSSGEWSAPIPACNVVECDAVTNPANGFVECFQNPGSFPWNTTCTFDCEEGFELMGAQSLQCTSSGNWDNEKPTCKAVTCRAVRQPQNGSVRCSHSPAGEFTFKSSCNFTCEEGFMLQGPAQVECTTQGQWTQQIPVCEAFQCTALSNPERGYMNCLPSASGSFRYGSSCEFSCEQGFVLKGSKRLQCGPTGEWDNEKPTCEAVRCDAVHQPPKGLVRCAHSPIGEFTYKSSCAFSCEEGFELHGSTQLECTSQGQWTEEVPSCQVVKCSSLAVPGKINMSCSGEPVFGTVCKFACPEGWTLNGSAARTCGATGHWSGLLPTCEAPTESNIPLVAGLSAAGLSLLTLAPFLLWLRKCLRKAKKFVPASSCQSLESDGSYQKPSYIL
Sequence of Tumor necrosis factor (Homo sapiens) (P01375 whole entry, looked up): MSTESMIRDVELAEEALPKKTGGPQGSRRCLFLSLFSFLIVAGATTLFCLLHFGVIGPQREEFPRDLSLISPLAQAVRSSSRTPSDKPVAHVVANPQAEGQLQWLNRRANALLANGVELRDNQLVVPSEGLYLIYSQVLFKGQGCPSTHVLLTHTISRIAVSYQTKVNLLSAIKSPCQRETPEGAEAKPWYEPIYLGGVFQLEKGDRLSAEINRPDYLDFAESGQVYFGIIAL

By AC50 is commonly meant the midpoint of the concentration-response curve, whichever way the signal moves. Regarding `CCOc1ccc2c(c1)C(C)=CC(C)(C)N2`, the outcome in assay [1] was “inactive”; in [2], “inactive”; in assay [3], “inactive”; with CD40, CD40 (gene 958) [4], “inactive”; in assay [5] it was “inactive”; in assay [6], “inactive”. The outcome in assay [7] is “inactive”; in assay [8], “inactive”; in assay [10] it was “inactive”; in assay [12] it was “inactive”; with CD38, CD38 (gene 952), “inactive”; with CD40, CD40 (gene 958) [13], “inactive”. The outcome was “inactive” with CD69, CD69 (gene 969) and “inactive” in assay [14]. For the same molecule, the AC50 was 4.6 µM (active) in [9] and 3.97 µM (active) in assay [11].
Turning to `CC(=O)OCCOCCOCCOC(C)=O`, the outcome in assay [1] was “inactive”; in [2] it was “inactive”; in assay [3] it was “inactive”; in the assay with CD40, CD40 (gene 958) [4], “inactive”; in assay [5], “inactive”; in assay [6] it was “inactive”. The outcome in [7] was “inactive”; in assay [8], “inactive”; in assay [9] it was “inactive”; in [10] it was “inactive”; in assay [12] it was “inactive”; with CD38, CD38 (gene 952), “inactive”. The outcome was “inactive” in the assay with CD40, CD40 (gene 958) [13]; “inactive” with CD69, CD69 (gene 969); “inactive” in assay [15]; “inactive” in assay [14].
In the case of `NS(=O)(=O)c1cc2c(cc1Cl)NCNS2(=O)=O`, the outcome was “inactive” in [1]; “inactive” in assay [2]; “inactive” in [3]; “inactive” with CD40, CD40 (gene 958) [4]; “inactive” in [5]; “inactive” in assay [6]. The outcome in assay [7] is “inactive”; in [8], “inactive”; in [9], “inactive”; in assay [10], “inactive”; in [12], “inactive”; in the assay with CD38, CD38 (gene 952), “inactive”. The outcome with CD40, CD40 (gene 958) [13] was “inactive”; in the assay with CD69, CD69 (gene 969), “inactive”; in assay [15] it was “inactive”; in assay [14] it was “inactive”.
Take `COc1ccc(C)cc1N`: the outcome was “inactive” in [1]; “inactive” in assay [2]; “inactive” in assay [3]; “inactive” with CD40, CD40 (gene 958) [4]; “inactive” in [5]; “inactive” in [6]. Further, the result in assay [7], in assay [8], in assay [9], in assay [10], in assay [11] and in assay [12] was inactive. The outcome with CD38, CD38 (gene 952) is “inactive”; in the assay with CD40, CD40 (gene 958) [13], “inactive”; with CD69, CD69 (gene 969) it was “inactive”; in assay [15], “inactive”; in assay [14], “inactive”.
